Test [1] can be described thus: NCI Yeast Anticancer Drug Screen. Data for the rad50 strain (AID 155).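 Further: 0% = growth of vehicle-only cultures of the same strain.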 Particulars: S. cerevisiae rad50 strain growth inhibition, hits give high values. The essentials:
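Growth of the mutant yeast was measured after compound exposure and referenced to vehicle-treated cultures.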

Test [2] is described as follows: NCI Yeast Anticancer Drug Screen. Data for the mec2-1 strain (AID 157). To be noted: S. cerevisiae mec2-1 strain, hits give high values. The essentials:
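Strain: mec2-1 (DNA repair/cell cycle alteration). Compound exposure, then growth measured; inhibition expressed relative to vehicle.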

Test [3] can be described thus: NCI Yeast Anticancer Drug Screen. Data for the sgs1 mgt1 strain (AID 161).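 Further: 0% = growth of cultures given vehicle only.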 Particulars: S. cerevisiae sgs1 mgt1 strain, hits give high values. The essentials:
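Genetically altered yeast, compound exposure, growth inhibition relative to vehicle.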

Test [4] can be described thus: NCI Yeast Anticancer Drug Screen. Data for the cln2 rad14 strain (AID 165).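 Further: 0% = growth equal to vehicle treated cultures.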 To be noted: S. cerevisiae cln2 rad14 strain, hits give high values. Put shortly:
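Compounds are applied to the cln2 rad14 yeast strain, and growth is then compared with that of vehicle-treated cultures to give inhibition.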

Test [5] can be described thus: NCI Yeast Anticancer Drug Screen. Data for the bub3 strain (AID 167). Particulars: S. cerevisiae bub3 mutant strain, hits give high values. The essentials:
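Whole-cell yeast assay. The mutant strain was incubated with compounds, and growth inhibition was determined by comparison with vehicle-treated cells.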

Test [6] in a line: NCI Yeast Anticancer Drug Screen. Data for the mlh1 rad18 strain (AID 175). To be noted: S. cerevisiae mlh1 rad18 strain growth inhibition, hits give high values. Put shortly:
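Read-out is yeast growth inhibition, calculated against vehicle-only controls. The compound was applied to a strain engineered with DNA damage repair alterations.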

The mark [7] stands for this setting: at 5.0 µM (retest, dose inferred, filed as 0.5).
Where [8] appears, read: at 50.0 µM (retest, dose inferred, filed as 5.0).

The panel holds about 79,000 compounds, 15% with a hit somewhere; the sample as a whole holds those more often. Unmarked numbers belong to inactive results. Calls of active or inactive are those of the source. No stated cut-off is given here; in the data, active means growth inhibition above about 70%; inactive means the rest.

Consider `CCOC(=O)[C@]12CCC[C@@]1(O)NC(=O)c1cnccc12`, for which the growth inhibition was 33% in test [1] (setting [7]); 99% (active) in test [1] (setting [8]); 97.3% (active) in test [1] (at 50.0 µM); 13% in test [2] (setting [7]); 99% (active) in test [2] (setting [8]); 97.7% (active) in test [2] (at 50.0 µM). The growth inhibition was 15% in test [3] (setting [7]); 98% (active) in test [3] (setting [8]); 97.4% (active) in test [3] (at 50.0 µM); -1% in test [4] (setting [7]); 7% in test [4] (setting [8]); 91.2% (active) in test [4] (at 50.0 µM). The growth inhibition in test [5] (setting [7]) is -2%; in test [5] (setting [8]) it was 9%; in test [5] (at 50.0 µM) it was 96.9% (active); in test [6] (setting [7]), 0%; in test [6] (setting [8]) it was 97% (active); in test [6] (at 50.0 µM) it was 97.3% (active).

Turning to `COc1ccc2c(c1)CCC1=C2C=C[P+]1(C)C`, the growth inhibition is -4% in test [1] (setting [7]); 98% (active) in test [1] (setting [8]); 99.5% (active) in test [1] (at 50.0 µM); -5% in test [2] (setting [7]); 96% (active) in test [2] (setting [8]); 99.7% (active) in test [2] (at 50.0 µM). In addition, the growth inhibition in test [3] (setting [7]) is -1%; in test [3] (setting [8]), 100% (active); in test [3] (at 50.0 µM), 99.7% (active); in test [4] (setting [7]) it was 4%; in test [4] (setting [8]), 71% (active); in test [4] (at 50.0 µM), 94.6% (active). The growth inhibition in test [5] (setting [7]) was -2%; in test [5] (setting [8]), 97% (active); in test [5] (at 50.0 µM), 99.7% (active); in test [6] (setting [7]), -2%; in test [6] (setting [8]), 99% (active); in test [6] (at 50.0 µM), 99.5% (active).

For `c1ccc2c(c1)Nc1ccccc1[P+]21c2ccccc2Nc2ccccc21`, the growth inhibition was 98% (active) in test [1] (setting [7]); 99% (active) in test [1] (setting [8]); 82.8% (active) in test [1] (at 50.0 µM); 99% (active) in test [2] (setting [7]); 99% (active) in test [2] (setting [8]); 98.8% (active) in test [2] (at 50.0 µM). The growth inhibition in test [3] (setting [7]) was 99% (active); in test [3] (setting [8]) it was 99% (active); in test [3] (at 50.0 µM), 59.4%; in test [4] (setting [7]), 99% (active); in test [4] (setting [8]), 99% (active); in test [4] (at 50.0 µM) it was 84.3% (active). The growth inhibition is 99% (active) in test [5] (setting [7]); 99% (active) in test [5] (setting [8]); 98.7% (active) in test [5] (at 50.0 µM); 99% (active) in test [6] (setting [7]); 99% (active) in test [6] (setting [8]); 98.6% (active) in test [6] (at 50.0 µM).

As to `Oc1c(Cl)cc(Br)cc1Cl`, the growth inhibition was 44% in test [1] (setting [7]); 95% (active) in test [1] (setting [8]); 84.7% (active) in test [1] (at 50.0 µM); 19% in test [2] (setting [7]); 99% (active) in test [2] (setting [8]); 92.9% (active) in test [2] (at 50.0 µM). Further, the growth inhibition in test [3] (setting [7]) was 11%; in test [3] (setting [8]) it was 93% (active); in test [3] (at 50.0 µM), 96.5% (active); in test [4] (setting [7]), 3%; in test [4] (setting [8]), 99% (active); in test [4] (at 50.0 µM), 78.5% (active). Besides, the growth inhibition is 13% in test [5] (setting [7]); 99% (active) in test [5] (setting [8]); 89.3% (active) in test [5] (at 50.0 µM); 12% in test [6] (setting [7]); 97% (active) in test [6] (setting [8]); 91.8% (active) in test [6] (at 50.0 µM).

`O=C1Oc2ccccc2C1c1ccccc1` (configuration not stated): the growth inhibition was 16% in test [1] (setting [7]); 90% (active) in test [1] (setting [8]); 28.6% in test [1] (at 50.0 µM); 1% in test [2] (setting [7]); 87% (active) in test [2] (setting [8]); 35.5% in test [2] (at 50.0 µM). The growth inhibition in test [3] (setting [7]) is 4%; in test [3] (setting [8]) it was 91% (active); in test [3] (at 50.0 µM), -2.1%; in test [4] (setting [7]), 10%; in test [4] (setting [8]), 92% (active); in test [4] (at 50.0 µM) it was 8.4%. For the same molecule, the growth inhibition in test [5] (setting [7]) was -1%; in test [5] (setting [8]), 95% (active); in test [5] (at 50.0 µM), 34.5%; in test [6] (setting [7]), 1%; in test [6] (setting [8]) it was 93% (active); in test [6] (at 50.0 µM), 27.5%.

For `O=S(=O)(c1ccc(OCC(O)COc2ccc(S(=O)(=O)c3ccc(OCC4CO4)cc3)cc2)cc1)c1ccc(OCC2CO2)cc1` (configuration not stated), the growth inhibition in test [1] (setting [7]) is -5%; in test [1] (setting [8]) it was -9%; in test [1] (at 50.0 µM), 21.6%; in test [2] (setting [7]) it was 4%; in test [2] (setting [8]), 11%; in test [2] (at 50.0 µM), 37.2%. Moreover, the growth inhibition in test [3] (setting [7]) was 0%; in test [3] (setting [8]), 19%; in test [3] (at 50.0 µM), 63.1%; in test [4] (setting [7]), 3%; in test [4] (setting [8]), 25%; in test [4] (at 50.0 µM) it was 2.95%. The growth inhibition in test [5] (setting [7]) was -4%; in test [5] (setting [8]) it was -2%; in test [5] (at 50.0 µM), -20.5%; in test [6] (setting [7]), 8%; in test [6] (setting [8]), 29%; in test [6] (at 50.0 µM), 78.1% (active).

In the case of `COC(=O)[C@@H]1c2cc3c(c(O)c2[C@@H](OC2OC(C)C(OC)C(C)(OC)C2OC)C[C@]1(C)O)C(=O)c1c(O)cc2c(c1C3=O)O[C@H]1O[C@]2(C)[C@H](O)[C@@H](N(C)C)[C@@H]1O` (some centres not stated), the growth inhibition in test [1] (setting [7]) is 61%; in test [1] (setting [8]), 98% (active); in test [1] (at 50.0 µM), 90.8% (active); in test [2] (setting [7]) it was 45%; in test [2] (setting [8]), 99% (active); in test [2] (at 50.0 µM) it was 93% (active). The growth inhibition in test [3] (setting [7]) was 35%; in test [3] (setting [8]), 99% (active); in test [3] (at 50.0 µM) it was 92.3% (active); in test [4] (setting [7]) it was 33%; in test [4] (setting [8]), 98% (active); in test [4] (at 50.0 µM), 90.6% (active). For the same molecule, the growth inhibition in test [5] (setting [7]) is 60%; in test [5] (setting [8]) it was 99% (active); in test [5] (at 50.0 µM), 91.2% (active); in test [6] (setting [7]) it was 79% (active); in test [6] (setting [8]), 98% (active); in test [6] (at 50.0 µM), 89.8% (active).

With `O=c1ccccc(Br)c1O`, the growth inhibition was 12% in test [1] (setting [7]); 97% (active) in test [1] (setting [8]); 98.7% (active) in test [1] (at 50.0 µM); 10% in test [2] (setting [7]); 93% (active) in test [2] (setting [8]); 97.8% (active) in test [2] (at 50.0 µM). Moreover, the growth inhibition in test [3] (setting [7]) is 6%; in test [3] (setting [8]), 97% (active); in test [3] (at 50.0 µM), 99.6% (active); in test [4] (setting [7]), 19%; in test [4] (setting [8]) it was 87% (active); in test [4] (at 50.0 µM), 93.1% (active). Further, the growth inhibition in test [5] (setting [7]) is 8%; in test [5] (setting [8]), 98% (active); in test [5] (at 50.0 µM), 97.6% (active); in test [6] (setting [7]), 9%; in test [6] (setting [8]), 97% (active); in test [6] (at 50.0 µM), 98.9% (active).

In the case of `CN(CC(=O)O)c1ncc2c(n1)-c1ccccc1OC2`, the growth inhibition in test [1] (setting [7]) was 17%; in test [1] (setting [8]), 13%; in test [1] (at 50.0 µM), 48.6%; in test [2] (setting [7]) it was 8%; in test [2] (setting [8]) it was 12%; in test [2] (at 50.0 µM), 57.1%. Also, the growth inhibition in test [3] (setting [7]) is 6%; in test [3] (setting [8]), 17%; in test [3] (at 50.0 µM), -21%; in test [4] (setting [7]) it was 14%; in test [4] (setting [8]), 18%; in test [4] (at 50.0 µM), -23.5%. Moreover, the growth inhibition is 12% in test [5] (setting [7]); 15% in test [5] (setting [8]); -28.1% in test [5] (at 50.0 µM); 14% in test [6] (setting [7]); 10% in test [6] (setting [8]); -55.2% in test [6] (at 50.0 µM).

For the origin of these results see PubChem BioAssay (NCI).
